aSyn yeast rescue: rescues yeast growth from alpha-synuclein toxicity | S. cerevisiae alpha-synuclein toxicity rescue, BacTiter-Glo growth, 24 h | 0.02% of 94,000 active | AID 1347070 | Potency, µM (top dose mostly 46.1 µM), hits mostly activators; active = well fitted activation curve with a large enough effect; note: 0% is about no effect
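Growth restoration measured by BacTiter-Glo luminescence after 24 hr at 30 deg C; alpha-synuclein yeast, raffinose-pregrown to mid-log, were added at OD600=0.02 in galactose medium onto pinned compounds.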
An asterisk follows results filed as active; i = inactive. The sample as a whole holds a higher share of hits than the screen did. Potency is the fitted concentration of half-maximal effect.

SMILES	aSyn yeast rescue
Cc1cccc(N2CCN(S(=O)(=O)c3ccc(-c4cc(C(F)(F)F)on4)s3)CC2)c1C	i
CCc1ccc(N=C2NC(=O)CC(C(=O)Nc3ccc(OC)cc3)S2)cc1 (stereo unspecified)	i
CC(=O)N1CCCc2cc(S(=O)(=O)N(C)CC(=O)Nc3ccc(C(C)C)cc3)ccc21	i
Cc1c(Cl)ccc2sc(N3CCN(C(=O)C(C)C)CC3)nc12	i
Cn1c(/C(C#N)=C/c2ccc(C(F)(F)F)cc2)nc2ccccc21	2.5µM*
COc1cccc(C(=O)NCCSc2c(-c3ccc(F)cc3)[nH]c3ccccc23)c1OC	i
COc1ccc(C2NC(=O)N(C)C3=C2C(=O)N(c2cccc(Cl)c2)C3)cc1 (stereo unspecified)	i
Cc1cc(C)c2nc(N(Cc3cccnc3)C(=O)Cc3ccccc3)sc2c1	13µM*
Cc1cccc(OCC(=O)Nc2c(C(=O)N3CCN(c4ccccc4)CC3)oc3ccccc23)c1	i
Cc1cccc(CCNC(=O)c2ccc3c(c2)nc2n3CCCCC2)c1	i
Cc1ccccc1OCC(=O)OCc1cc(=O)n2nc(C3CCCCC3)sc2n1	i
COc1ccc2c(c1)c1c(c(=O)n(Cc3ccccc3)c(=O)n1Cc1cccc(Cl)c1)n2C	i
COc1ccc(CNC(=O)c2ccc(Cn3c(=O)c4cccn4c4cccnc43)cc2)c(OC)c1	i
Cc1cc2c(n1-c1ccc(C(=O)NCC(C)c3ccccc3)cc1)CCCC2 (stereo unspecified)	i
CCOC(=O)COc1ccc(CC)cc1C(=O)c1ccn2nc(-c3ccc(Cl)cc3)cc2n1	i
COc1ccccc1NC(=O)c1c(NCc2ccc(C)o2)sc2c1CCC(C)C2 (stereo unspecified)	i
CCn1nnc2cc(C(=O)Nc3cc(C)ccc3C)ccc21	i
Cc1cc(NC(=O)COCc2cc(-c3ccc(F)cc3)on2)ccc1Br	i
CCC1CN(C(=O)N2CCC(C(=O)NCCCc3ccccc3)CC2)c2ccccc2O1 (stereo unspecified)	i
CCc1ccc(NS(=O)(=O)c2c(-c3ccccc3)csc2C(=O)OC)cc1	25µM*
CCS(=O)(=O)c1ncc(Cl)c(C(=O)N2CCN(c3cccc(Cl)c3)CC2)n1	i
COc1cc(CN(C(=O)COc2ccc(Cl)cc2)c2ccccn2)cc(OC)c1OC	i
CCOC(=O)c1c(C)[nH]c(C)c1S(=O)(=O)NCC(=O)Nc1ccc(C)c(N(C)C)c1	i
CC1Cc2cc(S(=O)(=O)CCC(=O)Nc3ccc(Cl)cc3F)ccc2N1C(=O)C1CC1 (stereo unspecified)	i
COc1ccc(-c2nc(CCNC(=O)c3c(F)cccc3Cl)cs2)cc1	i
Cc1ccc(C2c3[nH]c4ccccc4c3CCN2C(=O)CSc2ccccc2)cc1 (stereo unspecified)	14µM*
CCOc1ccc(NC(=O)c2c(NCc3ccc(C)o3)sc3c2CCCCC3)cc1	i

Bioassay records deposited in PubChem BioAssay by National Center for Advancing Translational Sciences (NCATS).
